24 compounds from PubChem BioAssay (Tox21) can be followed below.

Several values for one entry are separate records, joined by “and”; a condition that tells them apart may be missing. Identical values can stand only once. Results filed as inconclusive are left out. Where a call stands in place of a potency, no number is given. A structure can be active in one record and inactive in another. Activity calls are given as the source filed them. Unless noted, calls follow the shape of the full dose curve.
Potency is read from the fitted curve at half-maximal effect.

Test system in one assay: not listed separately
As to the kind of experiment: qHTS assay to identify small molecule antagonists of the thyroid receptor (TR) signaling pathway (AID 743065; active = well fitted inhibition curve with a large enough effect in the repeat runs; also: nearly all actives have a fitted effect of over 55% in size). The settings on record: GH3.TRE-Luc, T3-stimulated luciferase inhibition, 23.5 h; series mostly up to 70.3 µM; activity, negative = inhibition: at the top concentration. The method in brief:
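GH3.TRE-Luc rat pituitary cells carrying two TR response elements driving luciferase were plated for 4 h, given compound plus 1 nM T3 (final), and incubated 23.5 h at 37 C. ONE-Glo luminescence measured reporter inhibition; CellTiter-Fluor fluorescence tracked cytotoxicity.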
For orientation: In qHTS, concentration-response curves come from the screen itself.
As for `COc1ccc(C(Cl)=C(c2ccc(OC)cc2)c2ccc(OC)cc2)cc1`, the Potency was 11.9 µM (active) and 6.08 µM (active) and 7.7 µM (active).

For the compound `Cc1ncc([N+](=O)[O-])n1CCO`, the Potency result was “inactive”. The same measure, in the same setting: to `Nc1ccc([N+](=O)[O-])cc1O` belongs 48.6 µM (active); to `CC/C(=C(\c1ccccc1)c1ccc(OCCN(C)C)cc1)c1ccccc1`, 8.63 µM (active) [middle of 5 runs]; to `CCCc1cc(=O)[nH]c(=S)[nH]1`, “inactive”.

As to `CCOc1ccc(NC(C)=O)cc1`, the Potency result was “inactive”. Turning to `O=c1[nH]cnc2c1ncn2[C@H]1CC[C@@H](CO)O1`, the Potency result was “inactive”.

In the next assay the test system is thyroid hormone receptor (rat, GH3 cells). As to the kind of experiment: qHTS assay to identify small molecule agonists of the thyroid receptor (TR) signaling pathway (AID 743066). The following applies: GH3.TRE-Luc cells, TR agonist luciferase, 24 h; series mostly up to 83.9 µM; activation: at the top concentration.
As for `CC(C)NCC(O)c1ccc(O)c(O)c1` (stereo unspecified), the Potency result was “inactive”.

Take `O=C1OC2(c3ccccc31)c1cc(Br)c(O)c(Br)c1Oc1c2cc(Br)c(O)c1Br`: the Potency result was “inactive”. The same measure, in the same setting: the result for `C[C@](N)(Cc1ccc(O)c(O)c1)C(=O)O` reads “inactive”; that for `CCCCC1(COC(=O)CCC(=O)O)C(=O)N(c2ccccc2)N(c2ccccc2)C1=O`, “inactive”; that for `O=S1(=O)OC(c2ccc(O)cc2)(c2ccc(O)cc2)c2ccccc21`, “inactive”. Still for that read-out and setting: the result for `CCCCCCCC(=O)OCC(COC(=O)CCCCCCC)OC(=O)CCCCCCC` reads “inactive”. Take `CCN(CC)C(=O)c1cccc(C)c1`: the Potency result is “inactive”.

For the compound `NS(=O)(=O)c1cc2c(cc1Cl)NCNS2(=O)=O`, the Potency entry was “inactive”. `C=C(C)C(=O)OCC(C)O` (stereo unspecified): the Potency result is “inactive”. On the same count and under the same terms, the result for `CC(=O)Nc1c(I)c(NC(C)=O)c(I)c(C(=O)O)c1I` reads “inactive”; that for `CC(C)c1c(C(=O)Nc2ccccc2)c(-c2ccccc2)c(-c2ccc(F)cc2)n1CC[C@@H](O)C[C@@H](O)CC(=O)O`, “inactive”. Same read-out and setting: the result for `Cc1ncc([N+](=O)[O-])n1C` reads “inactive”; that for `CN(N=O)C(=O)N[C@@H]1[C@@H](O)[C@H](O)[C@@H](CO)O[C@@H]1O`, “inactive”; that for `CN(C)C(=O)Nc1ccc(Cl)c(Cl)c1`, “inactive”. Still for that read-out and setting: the result for `Cc1cccc(C)c1` reads “inactive”. Turning to `O=C(Nc1ncc([N+](=O)[O-])s1)c1cccs1`, the “activation” value was -5.78% (inactive).

Turning to `COc1ccc(C(Cl)=C(c2ccc(OC)cc2)c2ccc(OC)cc2)cc1`, the Potency result was “inactive”. Same read-out and setting: to `Cc1ncc([N+](=O)[O-])n1CCO` belongs “inactive”.

Consider `Nc1ccc([N+](=O)[O-])cc1O`, for which the “activation” value is -3.32% (inactive). Still for that read-out and setting: the result for `CC/C(=C(\c1ccccc1)c1ccc(OCCN(C)C)cc1)c1ccccc1` reads -7.86% [at 95.2 µM] (inactive). Consider `CCCc1cc(=O)[nH]c(=S)[nH]1`, for which the Potency entry is “inactive”. For the compound `COc1cccc(O)c1O`, the “activation” value was -4.67% [at 95.2 µM] (inactive). On to `CCOc1ccc(NC(C)=O)cc1`, for which the Potency entry was “inactive”. The same measure, in the same setting: to `O=c1[nH]cnc2c1ncn2[C@H]1CC[C@@H](CO)O1` belongs “inactive and 1.31 µM (active)”.
